# Source: the supplement of paper PMC12636033
# ± gives the standard deviation of the averaged measurements. The full ranking holds about 33,000 sequences; the median of “E-score (rank enrichment, -0.5 to 0.5)” is about -0.0068, and the highest 2% start at about 0.24. Many of the other results were omitted from the sample, so the highest values are more common in it than they were.
# System: muMax20 (Max(13-93) K31hArg/K57hArg, M65Nle)
# Experiment: PBM 8-mer E-score (E-score (rank enrichment, -0.5 to 0.5)); higher = stronger preferential binding
# Description: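 Protein binding microarray (universal PBM chip covering all 10-mers in fixed probe flanks) with chemically synthesized human Max(13-93) bHLH-LZ analogs (not full-length Max) bearing noncanonical residues (hArg, Tha, Aib, Nle at 65) and aromatic Cys staples. Read-out per 8-mer (and its reverse complement): E-score (rank-based enrichment, -0.5 to 0.5) and Z-score of median probe intensity.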
row,Sequence,PBM 8-mer E-score
1,AATTGCCT,0.00671 ± 0.018
2,CTCCGAGC,-0.0246 ± 0.032
3,CCTACAAC,0.13 ± 0.0096
4,GTTTTCAA,0.258 ± 0.079
5,CAAGGTGG,-0.0168 ± 0.088
6,CTAATTAA,0.0707 ± 0.041
7,CCTTTACC,0.023 ± 0.2
8,GGTAATAA,0.0931 ± 0.008
9,CATAAATA,0.318 ± 0.035
10,CGTATCTA,-0.0745 ± 0.11
11,CGCGCTCC,-0.0678 ± 0.11
12,AAGATGTA,0.237 ± 0.094
13,CTACTTCA,0.00799 ± 0.001
14,CACCTAGC,0.0921 ± 0.017
15,ATAACCGG,-0.0406 ± 0.073
16,AAAGATAC,0.145 ± 0.05
17,CTAATCAG,-0.0349 ± 0.028
18,CTATCATA,0.208 ± 0.054
19,ATCACATC,0.00749 ± 0.048
20,CCTAGCCG,-0.253 ± 0.052
21,AATACTAT,0.265 ± 0.077
22,ATCATACG,0.184 ± 0.071
23,ATAACTAT,0.241 ± 0.0068
24,AGGTGATG,-0.00343 ± 0.027
25,CCTAATAA,0.103 ± 0.096

row,Sequence,PBM 8-mer E-score
1,ATCGCAAT,0.0576 ± 0.054
2,CCGTGAGA,-0.189 ± 0.067
3,ATACTTTG,0.107 ± 0.036
4,ATTAATAG,0.255 ± 0.09
5,TCGTGGCA,0.164 ± 0.017
6,AAGACACA,0.1216 ± 0.00079
7,GCTAATCA,-0.0154 ± 0.012
8,GATTAATA,0.314 ± 0.062
9,CATATAAG,0.154 ± 0.076
10,ATCACGTG,0.445 ± 0.064
11,TGTGTGAA,0.183 ± 0.038
12,ATCACACG,0.157 ± 0.065
13,CCAAATCA,-0.0102 ± 0.046
14,ATATGCCG,0.0671 ± 0.1
15,AAAAGACA,0.237 ± 0.011
16,CCTAATTA,0.0515 ± 0.15
17,ACATATAG,0.0848 ± 0.12
18,CTTATATA,0.226 ± 0.043
19,AATAGGTC,-0.0485 ± 0.14
20,ACCTAGCG,-0.048 ± 0.057
21,CAGTTGTC,-0.0724 ± 0.03
22,ATATGTGA,0.32 ± 0.08
23,ATAATGTA,0.276 ± 0.0095
24,GCCCACCC,0.294 ± 0.07
25,AAATCGTA,0.248 ± 0.024

row,Sequence,PBM 8-mer E-score
1,ACCACGCC,-0.112 ± 0.055
2,GATTAAAC,0.134 ± 0.071
3,AAGACACT,0.186 ± 0.0044
4,AATCACAA,0.172 ± 0.028
5,GAAAAACA,0.16 ± 0.037
6,AGTACTAT,-0.0269 ± 0.035
7,AATACTAA,0.158 ± 0.052
8,ACTCTGAG,-0.217 ± 0.068
9,ACGCCTCG,-0.092 ± 0.092
10,AACTTCTA,-0.0177 ± 0.042
11,CGGATGCC,-0.075 ± 0.079
12,AGATATGA,0.028 ± 0.0086
13,GACATCCC,-0.00641 ± 0.062
14,ATGCTCAA,0.0249 ± 0.035
15,AGATGTAT,0.177 ± 0.041
16,CATGAATA,0.192 ± 0.13
17,CCGGACCC,-0.294 ± 0.09
18,ACATATTG,0.11 ± 0.12
19,CTGCATTA,0.0657 ± 0.06
20,GATCAACA,0.0109 ± 0.0053
21,AGGTTAGG,0.0305 ± 0.073
22,TCAGTAAA,0.013 ± 0.12
23,AAAAGGGT,0.017 ± 0.098
24,ACCCCGAG,-0.142 ± 0.045
25,ACGTCTGA,-0.0769 ± 0.16

row,Sequence,PBM 8-mer E-score
1,CCAGTTTA,-0.0199 ± 0.068
2,AGACGTGA,0.104 ± 0.027
3,GGTTTATA,0.051 ± 0.032
4,AGTGTGAA,0.254 ± 0.011
5,TGTGGTAA,0.244 ± 0.067
6,AATTGATC,0.0857 ± 0.087
7,AATTACAA,0.209 ± 0.066
8,TCCGCGCA,-0.113 ± 0.072
9,AGTATTTA,0.222 ± 0.019
10,TCGCTACA,0.115 ± 0.042
11,TATAAATA,0.2587 ± 0.0014
12,AAGACCCT,0.0269 ± 0.086
13,AGACTGGG,-0.147 ± 0.064
14,ATATGCTC,0.171 ± 0.015
15,TTACATAA,0.24 ± 0.0072
16,AAAACTTT,0.133 ± 0.058
17,CCCAGTAG,-0.0372 ± 0.037
18,GAGGTAGA,0.0124 ± 0.047
19,GAGTGGAA,-0.00431 ± 0.092
20,CCACATGA,0.225 ± 0.1
21,CCCATTAA,-0.0202 ± 0.017
22,AACTTCTC,-0.0128 ± 0.016
23,CAAGGTAC,0.0659 ± 0.12
24,ATGTATTC,0.107 ± 0.074
25,CGATGTGA,-0.012 ± 0.0036

row,Sequence,PBM 8-mer E-score
1,ATCGCACA,0.0937 ± 0.045
2,AATGACAC,0.161 ± 0.056
3,TGTAAACA,0.237 ± 0.0061
4,AAATTATA,0.173 ± 0.054
5,AACGTGGC,0.0382 ± 0.033
6,TGTATACA,0.335 ± 0.051
7,ACATGAGT,0.0854 ± 0.027
8,ACAAATCA,0.237 ± 0.12
9,CACCATTA,0.0322 ± 0.16
10,ACACACGT,0.338 ± 0.01
11,ATCTTGAC,0.00194 ± 0.029
12,GAAATCAA,0.0452 ± 0.11
13,AAAAACGC,0.0604 ± 0.015
14,GTTATTTA,0.222 ± 0.014
15,CATAATAA,0.216 ± 0.021
16,TGTTAAAA,0.154 ± 0.061
17,ATACCATA,0.298 ± 0.029
18,CTGTACAA,0.045 ± 0.052
19,CCGAGGAA,0.0622 ± 0.053
20,TAATGTGA,0.262 ± 0.065
21,ATACACAT,0.318 ± 0.0071
22,GAGTCCAA,-0.159 ± 0.12
23,ATAGTAGG,0.0443 ± 0.12
24,GCTCCCCA,0.128 ± 0.042
25,ACCGCCCC,0.0617 ± 0.15

row,Sequence,PBM 8-mer E-score
1,ACGTGGCT,0.249 ± 0.1
2,ACAGAGTC,-0.0304 ± 0.021
3,AGGGGAAG,-0.0693 ± 0.071
4,ATGTCCGC,-0.126 ± 0.088
5,AGCATTCC,-0.123 ± 0.17
6,AAGATAAT,0.239 ± 0.051
7,TAAATATA,0.246 ± 0.014
8,ACCACGCG,0.3 ± 0.11
9,GATGTGCA,0.03 ± 0.16
10,AAGTGGAT,0.00777 ± 0.081
11,ACAACATA,0.0952 ± 0.11
12,AATAATAG,0.263 ± 0.024
13,AGTATAAA,0.213 ± 0.011
14,ACGGAATA,-0.0839 ± 0.0017
15,AGCATGTG,0.276 ± 0.029
16,AAACTATG,-0.057 ± 0.1
17,GCCAATTA,-0.00292 ± 0.022
18,AATTAAGC,0.191 ± 0.046
19,AAAGCAGA,0.176 ± 0.01
20,CGTTATAA,0.133 ± 0.02
21,AGACAATG,0.0426 ± 0.00081
22,AGTACTAC,0.28 ± 0.035
23,GTATAATA,0.247 ± 0.093
24,ATGTATAA,0.268 ± 0.022
25,AATGCGAT,0.019 ± 0.029

row,Sequence,PBM 8-mer E-score
1,TCCATTAA,-2.5e-05 ± 0.096
2,ACGTGGCC,0.114 ± 0.13
3,CTACCAAC,0.118 ± 0.079
4,GATAATGA,-0.00519 ± 0.014
5,CTATACGA,-0.122 ± 0.029
6,AAATACAC,0.273 ± 0.038
7,TCACTCCA,-0.0737 ± 0.21
8,ATCTCTCC,-0.0165 ± 0.16
9,ACACGTAG,0.0342 ± 0.052
10,CTAGTGCA,0.0056 ± 0.097
11,AGGCCGTC,-0.184 ± 0.049
12,ACAAAAAG,0.125 ± 0.074
13,CACAACAA,0.205 ± 0.098
14,TGAATTAA,0.254 ± 0.043
15,GTGTGAAA,0.141 ± 0.027
16,AAAATGGA,0.298 ± 0.036
17,GATATTAA,0.134 ± 0.028
18,AAAAACCC,-0.0325 ± 0.027
19,ATCGTAAG,0.00053 ± 0.19
20,AGCTGGGC,-0.0998 ± 0.075
21,CATGTTGA,0.193 ± 0.044
22,GCAGGTCA,-0.191 ± 0.0023
23,GATTGCCA,-0.0436 ± 0.034
24,ATACAGTC,0.0784 ± 0.094
